# According to ChEMBL document CHEMBL3988442, “University of Dundee, Small-Polar-MMV Screening Library” (2021):
# The campaign covered roughly 48,000 compounds. About 13,000 (27%) showed an effect of 50% or more. This is one part of the list.
# System: Wolbachia pipientis
# Test: Anti-Wolbachia Cell-Based Screen
# Format: functional
# Design: scale not given: in the data most compounds retested in dose-response had high values
# Conditions: 5 µM
row,Compound,Percent Effect [%]
1,CC(=O)N(Cc1ncc(C)o1)C1CCN(Cc2ccon2)C1 (stereo not drawn),139.3
2,COCCN1CCC2(COCCN(Cc3ccc4c(c3)OCO4)C2)C1.O=C(O)C(F)(F)F.O=C(O)C(F)(F)F (stereo not drawn),1.486
3,CN(C)C(=O)CCCS(=O)(=O)Cc1cc(Cl)c2c(c1)OCO2,133.3
4,CC1CN(c2ncnc3sccc23)CCN1c1nccs1 (stereo not drawn),102.8
5,COCCN1C(=O)CC[C@]12CC[C@@H](NCc1nccs1)CC2.O=C(O)C(F)(F)F,-1.329
6,CCn1nc(C)c(CN(Cc2ccccn2)Cc2ccccc2Cl)c1C,105.5
7,Cc1ccc(OCC(=O)Nc2ncccc2OC(F)F)cc1,-8.184
8,O=C(C1CCCOC1)N1CCCc2ccccc21 (stereo not drawn),-6.498
9,CC(C)CN1CCCn2nc(CNC(=O)NC(C)(C)C)cc2C1,-2.187
10,O=C(Cn1cccnc1=O)NC(Cc1ccsc1)c1cccnc1 (stereo not drawn),105
11,CC(C)c1noc(C(C)N2CCN(Cc3cccc(C#N)c3)CC2)n1 (stereo not drawn),10.45
12,COc1cccc(S(=O)(=O)NC(=O)c2c(C)noc2C(C)C)c1,-5.099
13,Cc1ccnc(NCCNC(=O)CCNC(=O)c2ccccc2F)c1,6.973
14,CC(=O)N1CCN(c2cc(CCN)nc(C3CC3)n2)CC1.Cl,89.11
15,CCOCC1CN(C(=O)[C@H]2CCCO2)Cc2nnn(CC3CC3)c21 (stereo partly drawn),0.1287
16,Cc1nccc(CC2COCCN(c3cnccn3)C2)n1 (stereo not drawn),114.6
17,O=C(O)C(F)(F)F.O=C1CC2(CCCCN2CC2CC2)CN1c1ccccc1 (stereo not drawn),-2.383
18,Cn1cnc2c1C(COCC1CC1)CN(C(=O)Cc1ccsc1)C2.O=C(O)C(F)(F)F (stereo not drawn),12.67
19,Cc1cc(C)cc(CN2CCN(Cc3cc(C#N)n(C)c3)CC2=O)c1,-7.638
20,O=C(c1ccc2c(c1)OCO2)N1CCC(Nc2cccnn2)CC1,90.41
21,Cc1n[nH]c(SCC(=O)NC(c2ccncc2)C(C)C)n1 (stereo not drawn),1.831
22,O=C1CCCc2occ(C(=O)N3CCCC4(CCNC4)C3)c21 (stereo not drawn),-0.7654
23,CCCOc1ccc(CNC(=O)N2CCC(C(N)=O)C2)cc1 (stereo not drawn),0.5279
24,CC(c1nc(C2CC2)no1)N1CCN(Cc2ccccc2F)CC1 (stereo not drawn),3.653

row,Compound,Percent Effect [%]
1,Cc1c(C2CCCN(C(=O)Cc3ccccn3)C2)n2c(nc1=O)CCC2.Cl (stereo not drawn),-12.52
2,O=C(CCSc1ccccc1)NCC1CCN(Cc2ccsc2)CC1,78.72
3,Cc1cc(C[C@@H]2CCC[C@H]2NCc2ccccc2F)on1.O=C(O)CC(O)(CC(=O)O)C(=O)O,109.7
4,Cn1cccc1C(=O)N1CC[C@H]2[C@@H]1CCC(=O)N2c1ccccc1,-9.424
5,O=C(NC1CC2(CCN(CCO)CC2)c2ccccc21)c1ccsc1.O=C(O)C(F)(F)F (stereo not drawn),-2.437
6,CCc1ncc2c(n1)CN(C(C)C(=O)N1CCOCC1)CC2 (stereo not drawn),-13.62
7,CCOc1ccnc(N2CCN(C(=O)c3cc(Cl)c[nH]3)CC2)n1,-0.9133
8,Cc1ccc(-c2nc(CN3CCn4c(nnc4C4CC4)C3)cs2)o1,3.918
9,Cc1cc(C)nc(CNC(=O)C(c2cccnc2)N2CCOCC2)n1 (stereo not drawn),12.66
10,CC(=O)N[C@@H]1CN(C(=O)c2ccc[nH]2)C[C@H]1c1ccc(C)o1,-8.166
11,CSCCCNC(=O)c1coc(Cn2cnc3ccccc32)n1,7.588
12,Cc1cnn(C2CN(CC(=O)Nc3cccnc3)C2)c1,-2.546
13,CC(C)N1CCC[C@H]1C(=O)NCC1CCN(c2cnn(C)c(=O)c2)CC1,-21.78
14,COCCS(=O)(=O)NC(=O)c1nnn(-c2ccc(F)cc2)c1C1CC1,-1.625
15,COc1cc(C)cc(OC)c1C(C(=O)O)N(C)Cc1c(C)nn(C)c1C (stereo not drawn),77.2
16,COc1cccc(CNCc2nnc3n2CC(C(F)(F)F)CC3)c1 (stereo not drawn),-16.12
17,COc1ccc(NC(=O)N2CCCCCC2c2ccncc2)cn1 (stereo not drawn),-7.407
18,Cc1ccc(CNCc2nnc3n2CC(C(F)(F)F)CC3)cc1 (stereo not drawn),-7.096
19,CCC(=O)NC1CCCN(Cc2ccc(NC(C)=O)cc2)C1 (stereo not drawn),21.19
20,COC(=O)c1ccc(S(=O)(=O)NCC(C)(O)c2cccs2)cc1 (stereo not drawn),-7.069
21,CN(Cc1ccc(-n2cccn2)cc1)c1cc(N)nc(N)n1,-3.397
22,CNc1ncc(CN(C)Cc2cc(O)c3cc(F)ccc3n2)cn1,-2.585
23,CCCn1ncc(C(=O)N2CCN(C(=O)c3ccc[nH]3)CC2)c1C,2.425
24,O=C(NC1CCCN(c2ccccc2Cl)C1)c1ccc(=O)[nH]n1 (stereo not drawn),90.33
